# Changes are numbered by the printed parent chain.
# Assays:
# Assay in all cases: PBM; 200 nM protein, PBS
# Conditions in all cases: dsDNA, one strand shown
# HESX1 [1] = target: HESX1 (Homo sapiens, UniProt Q9UBX0 95-180, R165K)
# HESX1 [2] = target: HESX1 (Homo sapiens, UniProt Q9UBX0 95-180)
# HESX1 [3] = target: HESX1 (Homo sapiens, UniProt Q9UBX0 95-180, P111T)
# HESX1 [4] = target: HESX1 (Homo sapiens, UniProt Q9UBX0 95-180, F115L)
# HOXB4 [5] = target: HOXB4 (Homo sapiens, UniProt P17483 148-234)
# VENTX [6] = target: T1, VENTX (Homo sapiens, UniProt O95231 78-163, R121Q)
# T1 sequence: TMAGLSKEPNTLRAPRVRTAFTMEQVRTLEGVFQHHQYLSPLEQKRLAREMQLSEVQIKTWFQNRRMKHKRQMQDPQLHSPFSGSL
# HOXA4 [7] = target: HOXA4 (Homo sapiens, UniProt Q00056 201-287, W262R)
# VENTX [8] = target: T2, VENTX (Homo sapiens, UniProt O95231 78-163, Y115F)
# T2 sequence: T1 sequence with Y38F, Q44R
# HOXA2 [9] = target: HOXA2 (Homo sapiens, UniProt O43364 129-215, R185T)
# HOXA4 [10] = target: HOXA4 (Homo sapiens, UniProt Q00056 201-287, R217L)
# HOXB4 [11] = target: HOXB4 (Homo sapiens, UniProt P17483 148-234, V174I)
# HOXA2 [12] = target: HOXA2 (Homo sapiens, UniProt O43364 129-215, R185K)
# HOXA4 [13] = target: HOXA4 (Homo sapiens, UniProt Q00056 201-287)
# VAX1 [14] = target: VAX1 (Homo sapiens, UniProt Q5SQQ9 86-172)
# VAX1 [15] = target: VAX1 (Homo sapiens, UniProt Q5SQQ9 86-172, T142I)
# HOXA2 [16] = target: HOXA2 (Homo sapiens, UniProt O43364 129-215, Y150S)
# HOXA4 [17] = target: HOXA4 (Homo sapiens, UniProt Q00056 201-287, W262F)
# HOXA2 [18] = target: HOXA2 (Homo sapiens, UniProt O43364 129-215)
# VAX1 [19] = target: VAX1 (Homo sapiens, UniProt Q5SQQ9 86-172, K157R)
# HESX1 [20] = target: HESX1 (Homo sapiens, UniProt Q9UBX0 95-180, R109Q)
# Sequence of HESX1 (Homo sapiens, UniProt Q9UBX0 95-180, R109Q) (Q9UBX0 95-180 R109Q): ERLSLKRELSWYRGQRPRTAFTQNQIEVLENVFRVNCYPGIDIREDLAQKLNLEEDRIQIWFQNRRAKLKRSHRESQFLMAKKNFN
# Sequence of HOXA4 (Homo sapiens, UniProt Q00056 201-287, W262R) (Q00056 201-287 W262R): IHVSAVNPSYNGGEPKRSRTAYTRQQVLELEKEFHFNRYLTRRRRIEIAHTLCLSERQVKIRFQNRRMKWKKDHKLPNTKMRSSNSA
# Sequence of HESX1 (Homo sapiens, UniProt Q9UBX0 95-180) (Q9UBX0 95-180): as the sequence (Q9UBX0 95-180 R109Q) above, with Q15R counted along it
# Sequence of HOXB4 (Homo sapiens, UniProt P17483 148-234) (P17483 148-234): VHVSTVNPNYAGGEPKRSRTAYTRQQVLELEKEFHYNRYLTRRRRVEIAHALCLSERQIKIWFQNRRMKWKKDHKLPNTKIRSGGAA
# Sequence of HESX1 (Homo sapiens, UniProt Q9UBX0 95-180, F115L) (Q9UBX0 95-180 F115L): as the sequence (Q9UBX0 95-180 R109Q) above, with Q15R, F21L counted along it
# Sequence of HESX1 (Homo sapiens, UniProt Q9UBX0 95-180, R165K) (Q9UBX0 95-180 R165K): as the sequence (Q9UBX0 95-180 R109Q) above, with Q15R, R71K counted along it
# Sequence of HOXB4 (Homo sapiens, UniProt P17483 148-234, V174I) (P17483 148-234 V174I): as the sequence (P17483 148-234) above, with V27I counted along it
# Sequence of HOXA4 (Homo sapiens, UniProt Q00056 201-287, R217L) (Q00056 201-287 R217L): as the sequence (Q00056 201-287 W262R) above, with R17L, R62W counted along it
# Sequence of HOXA4 (Homo sapiens, UniProt Q00056 201-287, W262F) (Q00056 201-287 W262F): as the sequence (Q00056 201-287 W262R) above, with R62F counted along it
# Sequence of HESX1 (Homo sapiens, UniProt Q9UBX0 95-180, P111T) (Q9UBX0 95-180 P111T): as the sequence (Q9UBX0 95-180 R109Q) above, with Q15R, P17T counted along it
# Sequence of HOXA4 (Homo sapiens, UniProt Q00056 201-287) (Q00056 201-287): as the sequence (Q00056 201-287 W262R) above, with R62W counted along it
# Sequence of VAX1 (Homo sapiens, UniProt Q5SQQ9 86-172) (Q5SQQ9 86-172): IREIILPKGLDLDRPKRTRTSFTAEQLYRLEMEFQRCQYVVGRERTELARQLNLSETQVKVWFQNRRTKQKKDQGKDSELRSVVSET
# Sequence of HOXA2 (Homo sapiens, UniProt O43364 129-215, R185K) (O43364 129-215 R185K): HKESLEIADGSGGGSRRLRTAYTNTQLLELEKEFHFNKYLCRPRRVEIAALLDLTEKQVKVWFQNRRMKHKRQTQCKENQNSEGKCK
# Sequence of HOXA2 (Homo sapiens, UniProt O43364 129-215, Y150S) (O43364 129-215 Y150S): as the sequence (O43364 129-215 R185K) above, with Y22S, K57R counted along it
# Sequence of VAX1 (Homo sapiens, UniProt Q5SQQ9 86-172, T142I) (Q5SQQ9 86-172 T142I): as the sequence (Q5SQQ9 86-172) above, with T57I counted along it
# Sequence of VAX1 (Homo sapiens, UniProt Q5SQQ9 86-172, K157R) (Q5SQQ9 86-172 K157R): as the sequence (Q5SQQ9 86-172) above, with K72R counted along it
# Sequence of HOXA2 (Homo sapiens, UniProt O43364 129-215, R185T) (O43364 129-215 R185T): as the sequence (O43364 129-215 R185K) above, with K57T counted along it
# Sequence of HOXA2 (Homo sapiens, UniProt O43364 129-215) (O43364 129-215): as the sequence (O43364 129-215 R185K) above, with K57R counted along it
sequence,measurement,setting,value
ACTATAGA,binding signal,HESX1 [1],"7.13 upbm affinity estimate (log intensity, higher = more binding, comparable within an allelic series)"
same,binding signal,HESX1 [2],"7.13 upbm affinity estimate (log intensity, higher = more binding, comparable within an allelic series)"
same,binding signal,HESX1 [3],"7.02 upbm affinity estimate (log intensity, higher = more binding, comparable within an allelic series)"
CTCAATTC,binding signal,HESX1 [1],"7.54 upbm affinity estimate (log intensity, higher = more binding, comparable within an allelic series)"
same,binding signal,HESX1 [2],"7.59 upbm affinity estimate (log intensity, higher = more binding, comparable within an allelic series)"
same,binding signal,HESX1 [3],"7.26 upbm affinity estimate (log intensity, higher = more binding, comparable within an allelic series)"
TAACGATA,binding signal,HESX1 [1],"7.67 upbm affinity estimate (log intensity, higher = more binding, comparable within an allelic series)"
same,binding signal,HESX1 [2],"7.8 upbm affinity estimate (log intensity, higher = more binding, comparable within an allelic series)"
same,binding signal,HESX1 [3],"7.53 upbm affinity estimate (log intensity, higher = more binding, comparable within an allelic series)"
TATTGCCA,binding signal,HESX1 [1],"7.79 upbm affinity estimate (log intensity, higher = more binding, comparable within an allelic series)"
same,binding signal,HESX1 [2],"7.9 upbm affinity estimate (log intensity, higher = more binding, comparable within an allelic series)"
same,binding signal,HESX1 [3],"7.47 upbm affinity estimate (log intensity, higher = more binding, comparable within an allelic series)"
CATTAGAG,binding signal,HESX1 [1],"8.32 upbm affinity estimate (log intensity, higher = more binding, comparable within an allelic series)"
same,binding signal,HESX1 [2],"8.46 upbm affinity estimate (log intensity, higher = more binding, comparable within an allelic series)"
same,binding signal,HESX1 [4],"6.84 upbm affinity estimate (log intensity, higher = more binding, comparable within an allelic series)"
ATTCATAA,binding signal,HESX1 [1],"7.97 upbm affinity estimate (log intensity, higher = more binding, comparable within an allelic series)"
same,binding signal,HESX1 [2],"8.03 upbm affinity estimate (log intensity, higher = more binding, comparable within an allelic series)"
same,binding signal,HESX1 [3],"7.62 upbm affinity estimate (log intensity, higher = more binding, comparable within an allelic series)"
CTCATTAA,binding signal,HOXB4 [5],"13.2 upbm affinity estimate (log intensity, higher = more binding, comparable within an allelic series)"
same,binding signal,VENTX [6],"12 upbm affinity estimate (log intensity, higher = more binding, comparable within an allelic series)"
same,binding signal,HOXA4 [7],"10.6 upbm affinity estimate (log intensity, higher = more binding, comparable within an allelic series)"
same,binding signal,VENTX [8],"12 upbm affinity estimate (log intensity, higher = more binding, comparable within an allelic series)"
same,binding signal,HOXA2 [9],"13.3 upbm affinity estimate (log intensity, higher = more binding, comparable within an allelic series)"
same,binding signal,HOXA4 [10],"12.5 upbm affinity estimate (log intensity, higher = more binding, comparable within an allelic series)"
same,binding signal,HOXB4 [11],"13.9 upbm affinity estimate (log intensity, higher = more binding, comparable within an allelic series)"
same,binding signal,HOXA2 [12],"13.6 upbm affinity estimate (log intensity, higher = more binding, comparable within an allelic series)"
same,binding signal,HOXA4 [13],"14 upbm affinity estimate (log intensity, higher = more binding, comparable within an allelic series)"
same,binding signal,VAX1 [14],"13.7 upbm affinity estimate (log intensity, higher = more binding, comparable within an allelic series)"
same,binding signal,VAX1 [15],"13.5 upbm affinity estimate (log intensity, higher = more binding, comparable within an allelic series)"
same,binding signal,HOXA2 [16],"10.7 upbm affinity estimate (log intensity, higher = more binding, comparable within an allelic series)"
same,binding signal,HOXA4 [17],"12 upbm affinity estimate (log intensity, higher = more binding, comparable within an allelic series)"
same,binding signal,HOXA2 [18],"12.9 upbm affinity estimate (log intensity, higher = more binding, comparable within an allelic series)"
same,binding signal,VAX1 [19],"13.6 upbm affinity estimate (log intensity, higher = more binding, comparable within an allelic series)"
GACGCCGC,binding signal,HOXB4 [5],"7.74 upbm affinity estimate (log intensity, higher = more binding, comparable within an allelic series)"
same,binding signal,HOXB4 [11],"7.51 upbm affinity estimate (log intensity, higher = more binding, comparable within an allelic series)"
ATTAGTGC,binding signal,HESX1 [1],"9.5 upbm affinity estimate (log intensity, higher = more binding, comparable within an allelic series)"
same,binding signal,HESX1 [2],"9.81 upbm affinity estimate (log intensity, higher = more binding, comparable within an allelic series)"
same,binding signal,HESX1 [3],"8.71 upbm affinity estimate (log intensity, higher = more binding, comparable within an allelic series)"
same,binding signal,HESX1 [4],"6.94 upbm affinity estimate (log intensity, higher = more binding, comparable within an allelic series)"
GATCATTA,binding signal,HOXB4 [5],"13.4 upbm affinity estimate (log intensity, higher = more binding, comparable within an allelic series)"
same,binding signal,HOXA4 [7],"10.5 upbm affinity estimate (log intensity, higher = more binding, comparable within an allelic series)"
same,binding signal,HOXA2 [9],"12.5 upbm affinity estimate (log intensity, higher = more binding, comparable within an allelic series)"
same,binding signal,HOXA4 [10],"12.4 upbm affinity estimate (log intensity, higher = more binding, comparable within an allelic series)"
same,binding signal,HOXB4 [11],"14.1 upbm affinity estimate (log intensity, higher = more binding, comparable within an allelic series)"
same,binding signal,HOXA2 [12],"13.3 upbm affinity estimate (log intensity, higher = more binding, comparable within an allelic series)"
same,binding signal,HOXA4 [13],"14.1 upbm affinity estimate (log intensity, higher = more binding, comparable within an allelic series)"
same,binding signal,VAX1 [14],"13 upbm affinity estimate (log intensity, higher = more binding, comparable within an allelic series)"
same,binding signal,VAX1 [15],"13.1 upbm affinity estimate (log intensity, higher = more binding, comparable within an allelic series)"
same,binding signal,HOXA2 [16],"10.9 upbm affinity estimate (log intensity, higher = more binding, comparable within an allelic series)"
same,binding signal,HOXA4 [17],"11.9 upbm affinity estimate (log intensity, higher = more binding, comparable within an allelic series)"
same,binding signal,HOXA2 [18],"12.6 upbm affinity estimate (log intensity, higher = more binding, comparable within an allelic series)"
same,binding signal,VAX1 [19],"13 upbm affinity estimate (log intensity, higher = more binding, comparable within an allelic series)"
CGCAGGCG,binding signal,HOXB4 [5],"7.74 upbm affinity estimate (log intensity, higher = more binding, comparable within an allelic series)"
same,binding signal,HOXB4 [11],"7.65 upbm affinity estimate (log intensity, higher = more binding, comparable within an allelic series)"
CGATATTA,binding signal,HESX1 [1],"8.16 upbm affinity estimate (log intensity, higher = more binding, comparable within an allelic series)"
same,binding signal,HESX1 [2],"8.27 upbm affinity estimate (log intensity, higher = more binding, comparable within an allelic series)"
same,binding signal,HESX1 [3],"7.74 upbm affinity estimate (log intensity, higher = more binding, comparable within an allelic series)"
TATCAATA,binding signal,HESX1 [1],"7.76 upbm affinity estimate (log intensity, higher = more binding, comparable within an allelic series)"
same,binding signal,HESX1 [2],"7.98 upbm affinity estimate (log intensity, higher = more binding, comparable within an allelic series)"
same,binding signal,HESX1 [20],"7.49 upbm affinity estimate (log intensity, higher = more binding, comparable within an allelic series)"
same,binding signal,HESX1 [3],"7.63 upbm affinity estimate (log intensity, higher = more binding, comparable within an allelic series)"
same,binding signal,HESX1 [4],"7.36 upbm affinity estimate (log intensity, higher = more binding, comparable within an allelic series)"
TGTGATAA,binding signal,HESX1 [1],"7.98 upbm affinity estimate (log intensity, higher = more binding, comparable within an allelic series)"
same,binding signal,HESX1 [2],"8.21 upbm affinity estimate (log intensity, higher = more binding, comparable within an allelic series)"
same,binding signal,HESX1 [3],"7.65 upbm affinity estimate (log intensity, higher = more binding, comparable within an allelic series)"
CGTCCCGC,binding signal,HOXB4 [5],"7.48 upbm affinity estimate (log intensity, higher = more binding, comparable within an allelic series)"
same,binding signal,VENTX [6],"7.82 upbm affinity estimate (log intensity, higher = more binding, comparable within an allelic series)"
same,binding signal,VENTX [8],"7.87 upbm affinity estimate (log intensity, higher = more binding, comparable within an allelic series)"
same,binding signal,HOXB4 [11],"7.45 upbm affinity estimate (log intensity, higher = more binding, comparable within an allelic series)"
ATGTATAA,binding signal,HESX1 [1],"7.77 upbm affinity estimate (log intensity, higher = more binding, comparable within an allelic series)"
same,binding signal,HESX1 [2],"7.72 upbm affinity estimate (log intensity, higher = more binding, comparable within an allelic series)"
same,binding signal,HESX1 [3],"7.36 upbm affinity estimate (log intensity, higher = more binding, comparable within an allelic series)"
GTCATAAC,binding signal,HESX1 [1],"7.26 upbm affinity estimate (log intensity, higher = more binding, comparable within an allelic series)"
same,binding signal,HESX1 [2],"7.28 upbm affinity estimate (log intensity, higher = more binding, comparable within an allelic series)"
same,binding signal,HESX1 [3],"7.2 upbm affinity estimate (log intensity, higher = more binding, comparable within an allelic series)"
CAGGACCC,binding signal,HOXB4 [5],"7.14 upbm affinity estimate (log intensity, higher = more binding, comparable within an allelic series)"
same,binding signal,HOXA4 [7],"9.96 upbm affinity estimate (log intensity, higher = more binding, comparable within an allelic series)"
same,binding signal,HOXA4 [10],"9.81 upbm affinity estimate (log intensity, higher = more binding, comparable within an allelic series)"
same,binding signal,HOXB4 [11],"7.15 upbm affinity estimate (log intensity, higher = more binding, comparable within an allelic series)"
same,binding signal,HOXA4 [13],"9.67 upbm affinity estimate (log intensity, higher = more binding, comparable within an allelic series)"
same,binding signal,HOXA4 [17],"9.89 upbm affinity estimate (log intensity, higher = more binding, comparable within an allelic series)"
AGTGTCGG,binding signal,HESX1 [1],"6.51 upbm affinity estimate (log intensity, higher = more binding, comparable within an allelic series)"
same,binding signal,HESX1 [2],"6.53 upbm affinity estimate (log intensity, higher = more binding, comparable within an allelic series)"
same,binding signal,HESX1 [20],"6.58 upbm affinity estimate (log intensity, higher = more binding, comparable within an allelic series)"
same,binding signal,HESX1 [3],"6.56 upbm affinity estimate (log intensity, higher = more binding, comparable within an allelic series)"
same,binding signal,HESX1 [4],"6.55 upbm affinity estimate (log intensity, higher = more binding, comparable within an allelic series)"
GACTCGGC,binding signal,HOXB4 [5],"7.87 upbm affinity estimate (log intensity, higher = more binding, comparable within an allelic series)"
same,binding signal,HOXB4 [11],"7.65 upbm affinity estimate (log intensity, higher = more binding, comparable within an allelic series)"
CCGCAAGG,binding signal,HOXB4 [5],"7.78 upbm affinity estimate (log intensity, higher = more binding, comparable within an allelic series)"
same,binding signal,HOXB4 [11],"7.66 upbm affinity estimate (log intensity, higher = more binding, comparable within an allelic series)"
AATAGTGT,binding signal,HESX1 [1],"7.52 upbm affinity estimate (log intensity, higher = more binding, comparable within an allelic series)"
same,binding signal,HESX1 [2],"7.75 upbm affinity estimate (log intensity, higher = more binding, comparable within an allelic series)"
same,binding signal,HESX1 [3],"7.31 upbm affinity estimate (log intensity, higher = more binding, comparable within an allelic series)"

# Source: paper PMC11006913
